Results published in PubChem BioAssay (NCATS).
Inconclusive results are not listed. A call without a number means that no potency is given here. The source made the active and inactive calls. Calls come from the whole dose curve; as a rule, active = well fitted curve in the direction sought with a large enough effect; inconclusive = small, poorly fitted or top-dose-only effect, or another doubt; inactive = no such curve, though single readings can be large; an effect the other way counts as inactive or inconclusive.

Assay: qHTS to identify inhibitors of the type 1 interferon - major histocompatibility complex class I in skeletal muscle: primary screen against the NCATS Pharmaceutical Collection (AID 1347407);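 note: luminescence of HiBiT knocked into endogenous HLA-B as interferon-induced MHC class I level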
Conditions: human skeletal muscle cells, IFN-b-induced MHC-I HiBiT luminescence, 24 h; series mostly up to 92.2 µM
Procedure, shortened: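 Cells were seeded with 4 ng/ml IFN-beta, incubated 1 h, then dosed with compounds over eight 1:5 steps up to 46 uM final. After 24 h at 37 C, HiBiT lytic reagent was added and luminescence read after 10 min lysis in the dark.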
With `O=C(O)c1cc(Oc2ccc(C(F)(F)F)cc2Cl)ccc1[N+](=O)[O-]` the outcome was “inactive”. With `ClC1=C(Cl)[C@]2(Cl)[C@@H]3[C@@H]4C[C@@H]([C@H]5O[C@@H]45)[C@@H]3[C@@]1(Cl)C2(Cl)Cl` the outcome was “inactive”. With `CCOP(=O)(NC(C)C)Oc1ccc(SC)c(C)c1` (stereo not drawn) the outcome was “inactive”. For `C1CCC(NC2CCCCC2)CC1`, the outcome was “inactive”. For `CCC1(CCC(C)C)C(=O)NC(=O)NC1=O`, the outcome was “inactive”. With `O=[N+]([O-])c1c(Cl)c(Cl)cc(Cl)c1Cl` the outcome was “inactive”. For `O=[N+]([O-])c1cc([N+](=O)[O-])c2ccccc2c1`, the outcome was “inactive”. With `c1cc2ccc3cccc4ccc(c1)c2c34` the outcome was “inactive”. In the case of `C=CC(=O)NCNC(=O)C=C`, the outcome is reported as “inactive”. For `OCCCBr`, the outcome was “inactive”. For `O=S(=O)(O)C(F)(F)C(F)(F)C(F)(F)C(F)(F)F`, the outcome was “inactive”. With `Nc1ccc(Cl)cc1` the outcome was “inactive”. For `Fc1cc(Br)ccc1CBr`, the outcome was “inactive”. With `COCCOCCO` the outcome was “inactive”. With `CCO/N=C(\CC)C1=C(O)CC(c2c(C)cc(C)cc2C)CC1=O` (stereo not drawn) the outcome was “inactive”. With `C=CCC1=C(C)C(OC(=O)C2C(C=C(C)C)C2(C)C)CC1=O` (stereo not drawn) the outcome was “inactive”. In the case of `CCCCOC(=O)c1ccccc1C(=O)OCc1ccccc1`, the outcome is reported as “inactive”. In the case of `S=C(SSC(=S)N1CCCCC1)N1CCCCC1`, the outcome is reported as “inactive”. For `O=C(O)C(Cl)Cl`, the outcome was “inactive”. In the case of `CC(C)Oc1cccc(NC(=O)c2ccccc2C(F)(F)F)c1`, the outcome is reported as “inactive”. In the case of `O=C(O)COc1ccccc1`, the outcome is reported as “inactive”. With `Cc1ccc(Cl)c(O)c1` the outcome was “inactive”. In the case of `O=S(=O)(c1ccc(Cl)cc1)c1ccc(Cl)cc1`, the outcome is reported as “inactive”. For `O=C(Nc1ccccc1-c1ccc(Cl)cc1)c1cccnc1Cl`, the outcome was “inactive”. In the case of `O=[N+]([O-])c1ccc([As](=O)(O)O)cc1`, the outcome is reported as “inactive”.

Assay: qHTS for inhibitors of adenylyl cyclases using a fission yeast platform: a pilot screen against the NCATS LOPAC library (AID 1347410)
Conditions: S. pombe CHP2027, fbp1-GFP fluorescence, 18 h; series mostly up to 57.5 µM
Procedure, shortened: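 Growth medium went into the plates first, then compounds were pinned (final up to 57 µM), then CHP2027 yeast were added. Plates were incubated overnight (18 h) at 30C in the dark, and GFP was measured by laser scanning cytometry.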
In the case of `COc1ccc2c(c[n+](C)c3c4cc5c(cc4ccc23)OCO5)c1OC`, the outcome is reported as “inactive”. In the case of `CN[C@@H]1C[C@@H](c2ccc(Cl)c(Cl)c2)c2ccccc21`, the outcome is reported as “inactive”. With `c1ccc(CCCN2CCN(CCOC(c3ccccc3)c3ccccc3)CC2)cc1` the outcome was “inactive”. With `Cc1nccc2c1[nH]c1ccccc12` the outcome was “inactive”.

Assay: qHTS to identify inhibitors of the type 1 interferon - major histocompatibility complex class I in skeletal muscle: primary screen against the NCATS Mechanism Interrogation Plate v5.0 (MIPE) Libary (AID 1347411); note: nearly all actives have a fitted effect of over 65% in size; note: potency is the fitted concentration of half-maximal effect
Conditions: iHSKM cells + IFN-b, HiBiT-tagged MHC-I luminescence, 24 h; series mostly up to 45.8 µM
Procedure, shortened: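 Luminescence from HiBiT-tagged endogenous HLA-B*08:01 served as the MHC class I read-out. CRISPR-engineered C25cl48 human myoblasts received 4.0 ng/ml IFN-beta plus compound for 24 hrs, with an 11-point, 1:3 series topping at 46 uM final.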
For `COC1=C[C@@H]2[C@@H]3Cc4ccc(OC)c(O)c4[C@]2(CCN3C)CC1=O`, the Potency was “inactive”. For `CCN(CC)C(=O)c1ccc(C2=CC3(CCNCC3)Oc3cccc(O)c32)cc1`, the Potency was “inactive”. In the case of `Cc1[nH]nc2ccc(-c3cncc(OC[C@@H](N)Cc4c[nH]c5ccccc45)c3)cc12`, the Potency is reported as 2.62 µM (active). With `C#CC1(O)CCC2C3CCC4=CC(=O)CCC4(C)C3CCC21C` (stereo not drawn) the Potency was “inactive”. With `CC(C)[C@]12O[C@H]1[C@@H]1O[C@]13[C@]1(O[C@H]1C[C@H]1C4=C(CC[C@@]13C)C(=O)OC4)[C@@H]2O` the Potency was 0.0829 µM (active). In the case of `C[C@](O)(COc1ccc(C#N)cc1)C(=O)Nc1ccc(C#N)c(C(F)(F)F)c1`, the Potency is reported as “inactive”. With `O=C1C=CC[C@@H]2[C@H]3CCCN4CCC[C@@H](CN12)[C@@H]34` the Potency was “inactive”. In the case of `C[C@]12CC[C@H]3[C@@H](CCC4=CC(=O)CC[C@@]43C)[C@H]1CC[C@H]2OC(=O)CCC1CCCC1`, the Potency is reported as “inactive”. With `O=C(Oc1ccc([N+](=O)[O-])cc1)N1CCC(C(O)(c2ccc3c(c2)OCO3)c2ccc3c(c2)OCO3)CC1` the Potency was “inactive”.
